# In the supplement of paper PMC6555819:
# Test system: RARg:RXRa (NR concentration 270 nM, RXRa partner concentration 90 nM)
# Assay: PBM binding z-score (relative to random genomic background probes); higher = stronger binding; sequences stand for … in GC…GCGATTGACAGCGTAGAATGAAGG
# In short: (§1)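 Custom Agilent 4×180K protein-binding microarrays carried double-stranded probes. Their 34-nt variable regions held direct-repeat seeds, single-nucleotide variants, half-site ablations and random human genomic background sequences. Arrays were incubated 1 h with ligand-free nuclear receptor dimers in PBS pH 7.4, 2% milk, 0.02% Triton X-100, 1 mM DTT, 0.2 mg/mL BSA and 0.4 mg/ml salmon testes DNA. Antibodies against each partner (one per run) detected binding, and scanned fluorescence was regression-normalized. Binding z-scores use random background probes as reference.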
row,Sequence,PBM binding z-score
1,TATACAGGGTCAAAGGCCAGTGTACGAATGTCGA,5.7
2,AGAACGAGGGCACTCTGAGTTGATAGCAGAGTAG,1.4
3,CCTAGTTGGTCAGGCGGTCACACACCGGATATGA,1.41
4,CCTCGGAGGACAACAGGAGGTCAGAGCAGCCAGA,3.56
5,GCAGACAGGTGAAACGTAGGTAACTCAGGGTGGC,0.956
6,GATACAGGGTCAGTTAGAGGCCAGAGTATGGAAA,5.99
7,CGAACTAGGTCATCCAGGGCAGTGAATACATTGA,4.41
8,TCTCGGAGGACACTAAGGTCAGAGCTTTCCAGAG,3.4
9,CAAACTAGGTCAAGAGGGCAAAGTCCGCTTCCCG,5.73
10,GCATATAGGTAATACAAGGAGAAAGTCCGATTGT,0.152
11,TCTTGTAGATCATCAGGTTAAGAAAGCTGGCCAA,0.0917
12,CTCGAAATGTCGGTTGAGGTGAGTATACGGATAA,0.0589
13,AGAATGAGGTGACCAAAGATCAGGGAAACGCTTG,1.06
14,TCATACAGGTGAAGGTAACTCAGGTACGCAGTCG,0.872
15,ACAAACAGGTGATGAAGGTAACTCAGGCTATCAT,0.443
16,ATACCAAGGTGATCGTGAGGTCGTTCATACTAAC,2.21
17,ATCGCAAGGTCGAAGGTGAGTATACCCACCCGAA,2.67
18,CATACAGGGTCAGCTAGGCTAGAGTAGGGACGGC,4.09
19,CCGAGTTGGTCAGGAGGTCACACACCGGATATGA,5.33
20,CCGACTGGGGTAAAGGTTACCATACTCAGTACGA,2.51

row,Sequence,PBM binding z-score
1,TCTTGTAGCTCAAGCAGGTTAAGAAAGCCTGAGT,-0.427
2,CAAACTAGGTCAAAGGTCGAAGTCGAGCCAACCA,7.26
3,CAAACTAGGTCACAGAGGTCACAGTCCGTGCGTA,7.17
4,GGAGACAGGTGAAACGCAGGTAACTCAGGGTGGC,1.11
5,CCTATTAGTTGATCATAAGGGCAACCGAAGCTCG,0.898
6,GGAACGAGGGCATTTGAGTTGATAGCATGGCGAT,1.17
7,GCTTACGGGTCATAGGTTATAGCATGAATAGAAT,4.99
8,TCTTGTAGATCAAGCAGGTTAAGGAAGCCTGAGT,0.0317
9,CCAAGTTGGTCAAGGTCACACACGCTATAGGTAC,5.04
10,CCTAACAGGCCAATCTGGGTCACTCAAGGCTTGA,1.47
11,GCTAGCAGGCCATTTGGTTCACTCAATGACGGGC,-0.115
12,ACTCGGAGGACAAAGGTCAGAGCAACGCCAGTGA,6.11
13,ATCTCTAGGTAAAGATAGATCAGTGAATGCAAAT,0.264
14,AGAATGAGGTTACCAAAGATCACGGAAACGCTTG,2.24
15,TCAAATAGGTAATACAGGTGAAAGTCGGCATCTA,0.633
16,CCGACTGGGGCAAAGGATACCATACTCAGTACGA,0.271
17,CTCGTAAGGTCGGTTGAGGTGAGTATACGGATAA,1.89
18,GCGATTGGGGCATCAGCAGGTTACCATAACTTAA,0.779
19,ATCTCTAGGTAAGACTCAGGTCAGTGAAGAACGC,1.49
20,TCATATAGGTAAACAGGTGGAAGTCCGTAAGTTA,0.462

# Test system: RARg homodimer (NR concentration 270 nM)
# Assay: as above
# In short: as §1
row,Sequence,PBM binding z-score
1,TATACAGGGTCAAAGGCCAGTGTACGAATGTCGA,5.08
2,AGAACGAGGGCACTCTGAGTTGATAGCAGAGTAG,1.55
3,CCTAGTTGGTCAGGCGGTCACACACCGGATATGA,1.67
4,CCTCGGAGGACAACAGGAGGTCAGAGCAGCCAGA,3.45
5,GCAGACAGGTGAAACGTAGGTAACTCAGGGTGGC,0.393
6,GATACAGGGTCAGTTAGAGGCCAGAGTATGGAAA,4.52
7,CGAACTAGGTCATCCAGGGCAGTGAATACATTGA,5.14
8,TCTCGGAGGACACTAAGGTCAGAGCTTTCCAGAG,3.84
9,CAAACTAGGTCAAGAGGGCAAAGTCCGCTTCCCG,5.4
10,GCATATAGGTAATACAAGGAGAAAGTCCGATTGT,0.156
11,TCTTGTAGATCATCAGGTTAAGAAAGCTGGCCAA,-0.23
12,CTCGAAATGTCGGTTGAGGTGAGTATACGGATAA,0.341
13,AGAATGAGGTGACCAAAGATCAGGGAAACGCTTG,1.01
14,TCATACAGGTGAAGGTAACTCAGGTACGCAGTCG,0.925
15,ACAAACAGGTGATGAAGGTAACTCAGGCTATCAT,0.626
16,ATACCAAGGTGATCGTGAGGTCGTTCATACTAAC,0.992
17,ATCGCAAGGTCGAAGGTGAGTATACCCACCCGAA,2.23
18,CATACAGGGTCAGCTAGGCTAGAGTAGGGACGGC,4.3
19,CCGAGTTGGTCAGGAGGTCACACACCGGATATGA,4.41
20,CCGACTGGGGTAAAGGTTACCATACTCAGTACGA,1.44

row,Sequence,PBM binding z-score
1,TCTTGTAGCTCAAGCAGGTTAAGAAAGCCTGAGT,-0.42
2,CAAACTAGGTCAAAGGTCGAAGTCGAGCCAACCA,5.75
3,CAAACTAGGTCACAGAGGTCACAGTCCGTGCGTA,7.58
4,GGAGACAGGTGAAACGCAGGTAACTCAGGGTGGC,0.252
5,CCTATTAGTTGATCATAAGGGCAACCGAAGCTCG,0.868
6,GGAACGAGGGCATTTGAGTTGATAGCATGGCGAT,1.29
7,GCTTACGGGTCATAGGTTATAGCATGAATAGAAT,3.83
8,TCTTGTAGATCAAGCAGGTTAAGGAAGCCTGAGT,-0.28
9,CCAAGTTGGTCAAGGTCACACACGCTATAGGTAC,5.36
10,CCTAACAGGCCAATCTGGGTCACTCAAGGCTTGA,1.75
11,GCTAGCAGGCCATTTGGTTCACTCAATGACGGGC,-0.168
12,ACTCGGAGGACAAAGGTCAGAGCAACGCCAGTGA,5.43
13,ATCTCTAGGTAAAGATAGATCAGTGAATGCAAAT,0.561
14,AGAATGAGGTTACCAAAGATCACGGAAACGCTTG,1.89
15,TCAAATAGGTAATACAGGTGAAAGTCGGCATCTA,0.49
16,CCGACTGGGGCAAAGGATACCATACTCAGTACGA,0.572
17,CTCGTAAGGTCGGTTGAGGTGAGTATACGGATAA,2.09
18,GCGATTGGGGCATCAGCAGGTTACCATAACTTAA,0.543
19,ATCTCTAGGTAAGACTCAGGTCAGTGAAGAACGC,1.35
20,TCATATAGGTAAACAGGTGGAAGTCCGTAAGTTA,0.0474
